In the library only some 21% were active in any assay of this set; here they are far more common.
Pf growth 96h: inhibits malaria parasite growth, 96 h; P. falciparum luciferase reporter growth, 96 h; Potency, µM (highest dose often 28.7 µM), without a hit: top-dose activity change, negative = inhibition, usual class: inhibitors; 6.9% of 320,000 active; AID 504834; active means well fitted inhibition curve with a large enough effect; inconclusive means small, poorly fitted or top-dose-only effect, or another doubt; inactive means no such curve, though single readings can be large or run the other way; further: potency means the concentration at half of the fitted maximal effect; on the % scale 0 is the no-effect control and ±100 the full control effect
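Two-generation exposure (96 h) targets delayed-death phenotype. Reporter parasites carrying integrated firefly luciferase, in red cells at 2% hematocrit and 0.05% parasitemia final, kept at 37 C, 5% CO2; luminescence loss indicates inhibition.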
NS1 inh: inhibitors of influenza NS1 protein function; AID 2326; 0.4% of 270,000 active; Potency, µM (top dose mostly 46.1 µM), for inactives: top-dose activity, positive = more growth; further: potency means the concentration at half of the fitted maximal effect; actives are rising curves; nearly all actives have a fitted effect of over 50% in size
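Recovery from NS1-induced slow growth read by OD600 in budding yeast switched to galactose assay medium (pH 6.0, -URA) at 1:100 dilution. Compound 23 nl per well; the matching strain lacking NS1 serves as control.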
Pf growth 48h: inhibits P. falciparum growth in the first generation, 48 h. P. falciparum luciferase growth in erythrocytes, 48 h. Potency, µM (highest dose often 28.7 µM), for inactives: top-dose activity change, negative = inhibition, hits mostly inhibitors. 5.9% of 310,000 active. AID 504832; active means well fitted inhibition curve with a large enough effect; inconclusive means small, poorly fitted or top-dose-only effect, or another doubt; inactive means no such curve, though single readings can be large or run the other way; further: potency means the concentration at half of the fitted maximal effect; on the % scale 0 is the no-effect control and ±100 the full control effect
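Here the parasites carry a stable luciferase gene and grow inside erythrocytes in Albumax-based RPMI medium with compound for one erythrocytic cycle. Activity is scored as loss of luminescent signal.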
SARS PLP yeast: blocks SARS-CoV papain-like protease in a yeast assay; 0.19% of 330,000 active; S. cerevisiae expressing SARS-CoV PLpro, growth rescue; Potency, µM (top dose mostly 32.9 µM), inactives show top-dose activity, positive = growth rescue, hits mostly activators; AID 485353; further: potency means the concentration at half of the fitted maximal effect; 0% is about no effect; nearly all actives have a fitted effect of over 55% in size
CHX counter: counter-screen for Shiga toxin inhibitors: cycloheximide protein synthesis inhibition; 12% of 300,000 active; max response, %; cell reporter, cycloheximide protein synthesis inhibition counterscreen; in the data active means max response mostly above about 13%, no sharp cut-off; inactive means mostly below about 14%; further: read at 38.3 µM for the half of the compounds with a filed dose; 0% is about no effect
Shiga inhibitor: blocks Shiga toxin action in Vero cells | Vero cells, Shiga toxin protein synthesis inhibition reporter | inhibition, % at 38.7 µM | 9.2% of 290,000 active; in the data active means inhibition mostly above about 28%, no sharp cut-off; inactive means mostly below about 43%; further: 0% is about no effect
An asterisk follows results filed as active; ? = inconclusive; / = not tested or not shown; [ ] = remark or other dose. Unless noted, the call rests on the fitted dose curve.

SMILES | Pf growth 96h | NS1 inh | Pf growth 48h | SARS PLP yeast | CHX counter | Shiga inhibitor
COc1ccc(F)c(CN(C)CC2CCCN(CCc3ccc(F)cc3)C2)c1 (stereo not drawn) | ? | 9.2% | ? | 1.3% | -1.9 | -7.1
COc1ccc(-c2cc(C3CCN(C(=O)OC(C)(C)C)CC3)[nH]n2)cc1 | ? | -7.4% | ? | -1.1% | 1.5 | 9.3
Cc1nn(-c2ccc(Cl)c(Cl)c2)c(=O)c2ccccc12 | / | 21.7% | 93.8% | 3.0% | -4.6 | 11.9
CCOC(=O)c1c(C)[nH]c(C(=O)OCC(=O)N(C)C2CCS(=O)(=O)C2)c1C (stereo not drawn) | / | -5.4% | 21.1% | -4.1% | -1.8 | -12.8
Cc1c(CCC(=O)O)c(=O)oc2c(C)c(OCc3cc4c(cc3Cl)OCO4)ccc12 | 11.8% | -7.2% | 8.0% | 0.6% | -1.6 | -6.0
Cc1ccc(N(NC(=O)C(O)(c2ccccc2)c2ccccc2)C(=O)CCl)cc1 | ? | -6.6% | 5.22µM* | -14.7% | -8.6 | -8.8
CCOc1ccc2c(c1)C(N(CCN1CCOCC1)C(=S)Nc1ccccc1OC)CC(C)(C)O2 (stereo not drawn) | 10.4µM* | / | ? | 3.1% | 3.1 | -4.8
Cc1cccc2c1-c1sc(C(=O)Nc3cccc([N+](=O)[O-])c3C)cc1CO2 | 0.738µM* | ? | -4.8% | 21.0% | -0.4 | 6.1
COCCn1c(SCC(=O)N2CCCC2)nnc1-c1ccco1 | 35.0% | 9.3% | 24.2% | 9.3% | -5.5 | -2.7
Cc1cc(NC(=O)c2ccco2)ccc1NC(=O)c1ccco1 | 88.2% | 2.1% | 45.3% | -43.0% | 22.2 | 70.7*
Cc1oc2c(C)c3oc(=O)c(CCC(=O)NCCCCCC(=O)O)c(C)c3cc2c1C | 23.9% | 13.0% | 1.0% | 0.3% | -1.3 | -6.2
CC1CCCC(C)N1C(=O)COC(=O)CSc1ccc(C(N)=O)cc1[N+](=O)[O-] (stereo not drawn) | 13.9% | / | 0.3% | 3.4% | / | /
COc1ccc(C(=O)N2CCCC(Nc3ccc(C(C)C)cc3)C2)c(OC)n1 (stereo not drawn) | -15.9% | -33.0% | -8.5% | -10.4% | 2.0 | -13.4
CCOc1ccc(S(=O)(=O)N2CCOCC2)cc1NC(=O)CN1C(=O)NC2(CCCCC2)C1=O | -0.4% | / | -8.8% | -6.9% | / | /
COc1cc(CN(C)CC2CCCN(CCc3cccc(C(F)(F)F)c3)C2)ccc1O (stereo not drawn) | ? | 0.3% | 2.94µM* | -1.5% | 1.1 | 4.7
O=C(Nc1ccc(OC(=O)c2ccco2)cc1)c1ccco1 | ? | -16.3% | -22.9% | -54.4% | 18.2 | 32.3*
COc1cccc(C(C(=O)NC(C)(C)C)N(Cc2ccc(F)cc2)C(=O)CCC(=O)Nc2cc(C)on2)c1OC (stereo not drawn) | ? | 2.1% | 13.1µM* | 12.5% | -2.0 | -14.5
Cc1ccc(CCNC(=O)NC(C)(C)C)cc1 | / | -3.1% | 66.8% | 3.4% | 29.9* | 68.7*
CC(C)C(NC(=O)c1ccc(Cl)cc1)C(=O)NC1=NCCS1 (stereo not drawn) | / | -59.9% | / | -21.8% | -2.1 | -0.8
CC(C)C[C@@]12C(=O)N(c3cccc(F)c3)C(=O)N1[C@H](c1ccc(Br)cc1)[C@@H]1C(=O)N(C(C)(C)C)C(=O)[C@@H]12 | 5.22µM* | / | 13.1µM* | -1.1% | / | /
O=C(NCCO)c1cc2c([nH]c3ccccc32)c(-c2ccccc2)n1 | -9.7% | 8.2% | 4.7% | -0.7% | -2.3 | -4.7
O=C(NCC(=O)N1CCOCC1)c1ccc(Cl)c(Cl)c1 | / | / | / | -7.2% | / | /
CCCCn1c(O)c(/C(C)=N/NC(=O)Nc2ccccc2)c(=O)[nH]c1=O | 49.3% | -7.7% | 44.9% | -0.7% | 30.5* | 38.8*
CCOc1ccc(-c2cc(C(=O)NCCCn3ccnc3)c3ccccc3n2)cc1 | 11.6% | / | ? | 0.3% | 17.0 | 38.4
Cc1cc(C(=O)Nc2ccc(C)c(S(=O)(=O)N3CCOCC3)c2)c(C)o1 | 31.2% | / | ? | 0.2% | 9.7 | 16.0
SMILES | Pf growth 96h | NS1 inh | Pf growth 48h | SARS PLP yeast | CHX counter | Shiga inhibitor
CC1=C(C)/C(=N\OC(=O)/C=C/c2ccccc2)C=CC1=O | ? | 0.9% | 10.4µM* | 4.5% | 23.9 | -9.6
COCCn1c(SCC(=O)N2CCCC2)nnc1-c1ccoc1C | ? | 3.0% | 5.6% | 1.5% | 13.4 | 82.2*
Clc1cccc(Nc2nc(-c3cccnc3)cs2)c1 | 36.2% | -53.5% | ? | -6.8% | 40.3* | 90.9*
Cn1c(CSCc2ccccc2)nnc1SCC(=O)Nc1ccc(C(=O)O)cc1 | 15.5% | 11.1% | -6.4% | 1.4% | -2.2 | 4.3
N=c1n(CCN2CCCCC2)c2ccccc2n1CC(=O)c1cccs1 | 10.4µM* | 2.8% | 11.7µM* | -0.6% | -3.1 | -11.2
C=CCn1c2[n+](c3ccccc3c1=O)CCCCC2 | 45.1% | / | -13.8% | -0.5% | 2.6 | -11.8
COc1ccc(C(C(=O)NC(C)(C)C)N(C[C@H]2CC[C@@H]([C@@H]3CC[C@H](CO)O3)O2)C(=O)c2ccccc2)cc1 (stereo partly drawn) | / | / | / | -18.5% | / | /
Cc1oc2c(C)c3oc(=O)c(CCC(=O)NCCCn4ccnc4)c(C)c3cc2c1C | ? | 0.1% | 13.1µM* | 7.4% | -3.7 | 6.4
Cc1ccccc1-c1cc(-c2ccccc2O)n[nH]1 | / | -150.1% | 64.8% | -8.6% | 30.5* | 74.9*
CN(C(=O)c1ccco1)c1nc(-c2ccc(Cl)cc2)cs1 | 6.57µM* | 0.6% | 119.0% | 0.9% | 25.3* | 22.5
Cc1cccc(N2CCN(C3=NC(=O)C(=C4CCCCC4)S3)CC2)c1 | 34.2% | -5.1% | 10.4µM* | 0.2% | 2.1 | 39.9
O=C(c1ccccc1)N1CCN=C1c1ccccc1 | 11.7µM* | 10.5% | -11.5% | -9.2% | 6.2 | 1.1
Cc1ncoc1C(=O)Nc1cccc(Cl)c1 | 50.3% | -50.7% | 57.9% | -10.2% | 63.4* | 99.7*
COc1cc(-c2noc(C)c2C(=O)NCCc2c[nH]c3ccccc23)cc(OC)c1OC | 14.7µM* | 1.9% | ? | 7.6% | -2.2 | -4.4
CCN(CC)CCCNC(=O)c1[nH]c2ccccc2c1Sc1ccc(Cl)cc1 | 13.1µM* | 2.0% | 13.1µM* | -1.2% | 1.3 | -6.5
COc1ccc(Nc2nnc(SCC(=O)N3CCCC3)s2)cc1 | ? | -4.8% | / | -1.4% | 1.1 | -3.2
C=CCn1c(SCC(=O)c2c(N)n(C3CC3)c(=O)[nH]c2=O)nnc1-c1ccc(OC)cc1 | ? | / | ? | 1.5% | / | /
Clc1cccc(-c2cc3nc4c(c(N5CCN(c6cnccn6)CC5)n3n2)CCCC4)c1 | -20.3% | 8.5% | 2.08µM* | -1.0% | 38.2* | 36.7*
COc1cccc(/C=C/C(=O)Nc2ccccc2N2CCOCC2)c1 | -16.8% | / | 60.2% | -2.6% | 29.4* | 43.9
CCC(=O)N1CCc2cc(S(=O)(=O)Nc3ccccc3C)ccc21 | 0.928µM* | 2.8% | 1.7% | 1.5% | 10.6 | 27.8
CCOc1cc(NC(=O)c2ccco2)c(OCC)cc1NC(=O)COc1ccccc1C | / | 12.7% | / | / | / | /
Cc1cc(/C=N\NC(=O)CC(=O)NC2CCCCC2)c(C)n1-c1ccc(Cl)cc1 | -15.4% | 3.7% | -15.2% | 3.3% | -1.6 | -4.3
CCCCCc1ccc(-c2nnc(N)s2)cc1 | 29.4% | -36.5% | -12.1% | -4.3% | 42.7* | 74.1*
CCCNc1c(NS(=O)(=O)c2c(F)c(F)c(F)c(F)c2F)c(=O)oc2ccccc12 | 52.7% | 13.2% | -6.5% | -4.6% | 28.3 | 30.0
O=c1c2ccccc2c(-c2ccccc2)nn1Cc1ccc(Cl)cc1 | 68.5% | -16.6% | ? | 8.8% | -0.6 | -6.4
Cc1ccc(NC(=O)C2CCN(S(=O)(=O)c3cccs3)CC2)cc1 | ? | / | ? | -0.5% | 7.2 | 19.2
Cn1cnnc1SCC(=O)c1ccc2c(c1)OCO2 | -28.6% | 12.9% | / | 2.6% | -1.7 | -4.8
